Inconclusive results are not listed. Where a call stands in place of a potency, no number is given. Activity calls are given as the source filed them. The call rests on the fitted dose curve; in most records, active means well fitted cell-killing curve with a large enough effect in the repeat runs; inconclusive means weak or mixed curves, or effect the other way; inactive means no such curve, though single readings can be large or run the other way.
Test: qHTS assay to identify small molecule antagonists of the peroxisome proliferator-activated receptor gamma (PPARg) signaling pathway - cell viability counter screen (AID 743194); further: nearly all actives have a fitted effect of over 55% in size
Settings: PPARg-bla HEK293H viability, CellTiter-Glo luminescence, 17 h, co-treated with 50 nM rosiglitazone; series mostly up to 62.6 µM
Source text: U.S. Tox21 Program National Center for Advancing Translational Sciences [NCATS] NIH Chemical Genomics Center [NCGC] U.S. Environmental Protection Agency [EPA] National Institutes of Environmental Health Sciences [NIEHS] National Toxicology Program [NTP] U.S. Food and Drug Administration [FDA] Tox21 Assay Overview: The peroxisome proliferator-activated receptors (PPARs) are lipid-activated transcription factors of the nuclear receptor superfamily with three distinct subtypes namely PPAR alpha, PPAR delta (also called PPAR beta) and PPAR gamma (PPARg). All these subtypes heterodimerize with Retinoid X receptor (RXR) and these heterodimers regulate transcription of various genes. PPAR-gamma receptor (glitazone receptor) is involved in the regulation of glucose and lipid metabolism. To identify the compounds that activate PPAR-gamma signaling, GeneBLAzer PPAR gamma UAS-bla HEK293H cell line (Invitrogen, Carlsbad, CA, USA) containing a beta-lactamase reporter gene under the control of an Upstream Activator Sequence (UAS) was used to screen the Tox21 compound library. The cytotoxicity of the Tox21 compound library against the PPARg-bla cell line was tested in parallel by measuring the cell viability using CellTiter-Glo assay in the same wells.
Tox21 Assay Protocol Summary: PPARg-bla cells were dispensed at 3000 cells/5uL/well in 1536-well black wall/clear bottom plates using a Multidrop Combi (Thermo Fisher Scientific, Waltham, MA) dispenser. After the assay plates were incubated at 37 C and 5% CO2 for 5 h, 23 nL of compounds dissolved in DMSO, positive controls or DMSO only was transferred to the assay plate by a Pintool station (Kalypsys, San Diego, CA), followed by addition of 1ul Rosiglitazone (50 nM, final concentration in the wells). The assay plates were incubated at 37 C for 17 h, and then 1 uL of LiveBLAzerTM B/G FRET substrate was added using a Bioraptr Flying Reagent Dispenser (FRD) workstation (Beckman Coulter, Indianapolis, IN, USA). The assay plates were incubated at room temperature for 1 h and fluorescence intensity was measured by an Envision plate reader (PerkinElmer, Shelton, CT). For cell viability readout that measures cytotoxicity, 4 ul/well of CellTiter-Glo reagent was added into the assay plates using a Flying Reagent Dispenser. After 30 min incubation at room temperature, the luminescence intensity in the plates was measured using a ViewLux plate reader (PerkinElmer).
Potency means the concentration at half of the fitted maximal effect.

| Compound | Potency |
| --- | --- |
| O=C(O)c1ccccc1Nc1cccc(C(F)(F)F)c1 | inactive |
| C#C[C@]1(O)CC[C@H]2[C@@H]3CCC4=Cc5oncc5C[C@]4(C)[C@H]3CC[C@@]21C | 54.9 µM (active) |
| COc1cccc2c1C(=O)c1c(O)c3c(c(O)c1C2=O)C[C@@](O)(C(=O)CO)C[C@@H]3O[C@H]1C[C@H](N)[C@H](O)[C@H](C)O1 | inactive |
| CC1=CC2C3CC(C=C3C)C2C1 (stereo not given) | inactive |
| Nc1ccc(S(=O)(=O)Nc2cnc3ccccc3n2)cc1 | inactive |
| COC(=O)Nc1nc2ccc(S(=O)c3ccccc3)cc2[nH]1 (stereo not given) | inactive |
| O=[N+]([O-])c1ccc2c(c1)Cc1ccccc1-2 | inactive |
| CCC(C)OC(=O)c1ccc(O)cc1 (stereo not given) | inactive |
| CC(=O)C1(C)CC2=C(CCCC2(C)C)CC1C (stereo not given) | inactive |
| C=C(C)C(=O)OCCOC(=O)C(=C)C | inactive |
| CC(C)OC(=O)C(C)(C)Oc1ccc(C(=O)c2ccc(Cl)cc2)cc1 | inactive |
| COC(=O)c1ccccc1 | inactive |
| Nc1ccc(Cl)cc1Cl | inactive |
| C#C[C@]1(O)CC[C@H]2[C@@H]3CCc4cc(OC)ccc4[C@H]3CC[C@@]21C | inactive |
| COc1ccc(OC)c(C(O)CNC(=O)CN)c1 (stereo not given) | inactive |
| CCCCCCCCCCCO | inactive |
| Cc1cc2nc3c(=O)[nH]c(=O)nc-3n(C[C@H](O)[C@H](O)[C@H](O)CO)c2cc1C | inactive |
| CN1C(C(=O)Nc2ccccn2)=C(O)c2ccccc2S1(=O)=O | inactive |
| O=Cc1ccccc1O | inactive |
| CN(C)C(=N)N=C(N)N | inactive |

| Compound | Potency |
| --- | --- |
| C=CC(C)(CCC=C(C)C)OC(C)=O (stereo not given) | inactive |
| CC(C)Oc1ccc2c(=O)c(-c3ccccc3)coc2c1 | inactive |
| CCCCc1oc2ccccc2c1C(=O)c1cc(I)c(OCCN(CC)CC)c(I)c1 | 13.9 µM (active) |
| CCCCC(CC)COCC1CO1 (stereo not given) | inactive |
| CCCCCCCCCC(=O)OC | inactive |
| Oc1ccc(O)cc1 | inactive |
| Cn1cnc([N+](=O)[O-])c1Sc1ncnc2nc[nH]c12 | inactive |
| c1ccc2cc(Nc3ccc(Nc4ccc5ccccc5c4)cc3)ccc2c1 | inactive |
| CCCCNS(=O)(=O)c1ccccc1 | inactive |
| C/C=C/C(=O)O | inactive |
| O=CCCCC=O | inactive |
| O=C(/C=C/c1ccccc1)OCc1ccccc1 | inactive |
| S=C(NC1CCCCC1)NC1CCCCC1 | inactive |
| CC(CCC(=O)O)(c1ccc(O)cc1)c1ccc(O)cc1 | inactive |
| O=P(O)(O)O | inactive |
| Cc1c(OCC(F)(F)F)ccnc1CS(=O)c1nc2ccccc2[nH]1 (stereo not given) | inactive |
| NC=O | inactive |
| O=c1oc(=O)c2cc3c(=O)oc(=O)c3cc12 | inactive |
| CCCC(=O)O | inactive |
| O=C(OCc1ccccc1)c1ccccc1O | inactive |
